Screens from PubChem BioAssay.
VHR inh abs = inhibitors of human VHR1 phosphatase (DUSP3) | P51452 | recombinant VHR phosphatase, pNPP absorbance | inhibition, % at 13.3 µM | 290,000 tested, 0.52% active | AID 1654; in the data active = inhibition above about 50%
Target sequence (P51452 whole entry, looked up): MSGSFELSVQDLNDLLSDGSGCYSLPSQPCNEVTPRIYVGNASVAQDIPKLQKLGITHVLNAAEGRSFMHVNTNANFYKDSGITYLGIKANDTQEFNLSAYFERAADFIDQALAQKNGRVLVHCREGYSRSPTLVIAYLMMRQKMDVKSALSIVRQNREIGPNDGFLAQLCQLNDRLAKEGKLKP
Yp Topo-I inh = blocks Yersinia pestis topoisomerase I activity; AID 504884; activity, % at 10 µM; 360,000 tested, 0.064% active; Y. pestis Topo-I cleavage product accumulation, plate reader; in the data active = activity above about 50%, passing the limit was not always enough; inconclusive = no clear call, values can overlap the other calls
Mtb BioA inh = blocks M. tuberculosis BioA enzyme activity; 360,000 tested, 0.096% active; inhibition, % at 9.99 µM; purified M. tuberculosis BioA enzyme, plate reader; in the data active = inhibition above about 40%; inconclusive = no clear call, values can overlap the other calls
Vc quorum ag = induces V. cholerae light production without autoinducers | AID 588436 | activation, % at 18.7 µM | V. cholerae BH1578 lux reporter, luminescence, 6 h | 350,000 tested, 0.16% active; in the data active = activation mostly above about 9.7%, no sharp cut-off; inconclusive = no clear call, values can overlap the other calls; inactive = mostly below about 3.7%
TcdB inh = blocks C. difficile toxin B glycohydrolase activity | 350,000 tested, 0.24% active | AID 652162 | inhibition, % at 9.99 µM | TcdB glycohydrolase enzymatic assay, plate reader; in the data active = inhibition above about 10%
PfHsp40 yeast = restores yeast growth despite PfHsp40 toxicity; growth rescue, % at 12.5 µM; 340,000 tested, 0.68% active; AID 504582; S. cerevisiae expressing PfHsp40, growth rescue, ATP luminescence; in the data active = growth rescue above about 28%, passing the limit was not always enough; inconclusive = no clear call, values can overlap the other calls;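 note: yeast W303a lacking pdr1 and pdr3 grown in galactose medium; growth measured after three days at 30 °C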
The depositor's hits bear a star; i = inactive; ? = inconclusive; / = no result given; + = active, no number. Most compounds without a hit are left out; they make up all but 1.2% or so of the library.

SMILES | VHR inh abs | Yp Topo-I inh | Mtb BioA inh | Vc quorum ag | TcdB inh | PfHsp40 yeast
Cc1ccc(S(=O)(=O)NC2CC3CCC2C3)cc1 (stereo not drawn) | / | 9 | -1 | i | 1 | /
CN(C)CCOC(=O)C12CC3(C)CC(C)(CC(C)(C3)C1)C2 | 52* | -13 | -4 | i | -1 | -1
COc1ccc2[nH]c(=O)c(CN(C(=O)c3cccnc3)c3cccc(C)c3)cc2c1 | -14 | 13 | -2 | 0 | 0 | 1
CC(C)CC1NC(=O)N(CC(=O)Nc2ccc3c(c2)CCC3)C1=O (stereo not drawn) | 26 | 7 | 2 | 0 | 1 | 0
COC(=O)C[C@H]1C[C@H]2c3cc(NC(=O)NC4CCCC4)ccc3O[C@H]2[C@H](CO)O1 | / | / | 1 | / | -1 | /
Cc1c(C(=O)c2ccc(Cl)c(Cl)c2)cnc2cc3c(cc12)OCO3 | 54* | 0 | / | 1 | / | 1
COc1cccc(C(=O)N/N=C(/c2ccccc2)c2ccccn2)c1 | 30 | 11 | 0 | i | / | 324*
O=C(NC(=S)N1CCc2ccccc21)c1ccc(Br)o1 | 9 | 4 | / | i | 1 | 36*
CNC(=S)N/N=C(\C)c1ccc(N2CCOCC2)cc1 | 23 | -3 | 0 | 0 | 1 | 203*
O=[N+]([O-])c1cc(C(F)(F)F)ccc1NCCc1c[nH]c2ccccc12 | -13 | -8 | / | 0 | / | 3
C/C(=N\NC(=O)CSc1nnc(C)s1)c1ccc(O)cc1 | -1 | -2 | / | i | -14 | -1
CC(C)N(C(=O)N1CCC(c2nc(-c3ccncc3)no2)CC1)C(C)C | -8 | 12 | / | 0 | / | 0
Cc1ccc(CSc2nc3c(c(SCC(=O)O)n2)CCCC3)cc1 | 14 | 7 | 4 | 8 | / | 3
Cc1ccc(C)c(-c2ccc(=O)n(Cc3cccc(Br)c3)n2)c1 | 53* | 41 | -3 | -1 | 1 | 3
CCCCNC(=O)CC1S/C(=N/N=C/c2ccc(OC)cc2)NC1=O (stereo not drawn) | 26 | 4 | / | i | 1 | 0
NC(=O)C1=C[C@@H](c2ccc(Br)cc2)C[C@@H](OCCCCO)O1 | 21 | 9 | 4 | i | -1 | -2
COc1cc(/C=N/NC(=O)c2cncc(Br)c2)cc([N+](=O)[O-])c1O | 13 | -1 | 5 | 0 | -1 | -1
Cc1ccc(C(=O)N2CCCC(C(=O)c3ccc(Cl)cc3C)C2)cn1 (stereo not drawn) | 7 | 16 | 2 | 0 | 1 | 1
C=CCn1c(SCCN2C(=O)c3ccccc3C2=O)nc2scc(-c3ccc(F)cc3)c2c1=O | / | 6 | / | 1 | 1 | -1
Cc1nccn1CCCN1C(=O)CNC1=S | -3 | -6 | / | i | 1 | 0
c1ccc(CSc2ccc(-c3ccccn3)nn2)nc1 | 2 | -8 | / | -1 | 1 | 416*
OCC1(CCc2ccccc2)CCCN(C/C=C/c2ccccc2)C1 (stereo not drawn) | 57* | 5 | 0 | i | 1 | 0
CC(C)(C)NC(=O)C(c1ccncc1)N(Cc1cccs1)C(=O)Cn1nnc(-c2ccc(F)cc2)n1 (stereo not drawn) | 53* | 3 | -2 | 0 | / | 0
O=C(CN1CCN(c2ccccn2)CC1)Nc1ccccc1F | 57* | 5 | 2 | 1 | 2 | 0
Cn1c(=O)oc2cc(S(=O)(=O)NCc3ccc(Cl)cc3)ccc21 | -14 | 0 | 1 | -7 | 1 | 0
SMILES | VHR inh abs | Yp Topo-I inh | Mtb BioA inh | Vc quorum ag | TcdB inh | PfHsp40 yeast
CCN(CC)c1ccc2c(-c3ccc(S(=O)(=O)O)cc3S(=O)(=O)[O-])c3ccc(=[N+](CC)CC)cc-3oc2c1 | 31 | + | -78 | -6 | -43 | 0
C/C(=N\NC(=O)c1cc(-c2cccnc2)nc2ccccc12)c1ccc(O)cc1O | 14 | 3 | -2 | i | / | 78*
O=C(CCn1c2c(c3ccccc31)CCCC2)NNC(=O)c1ccc(Cl)c([N+](=O)[O-])c1 | 52* | -17 | / | 0 | 0 | 0
COc1cc(NC(=O)Cn2cnc3ccccc3c2=O)c(OC)cc1Cl | 32 | -6 | 7 | 0 | 0 | 0
NNC(=O)c1cc(-c2ccc(N)cc2)nc2ccc(Br)cc12 | 54* | -1 | -1 | 1 | 1 | /
O=S(=O)(O)c1cccc2c(N=Nc3ccc(O)c4ncccc34)cccc12 | / | -31 | 3 | 0 | -2 | 94*
CCCCC(CC)C(=O)Nc1ccc(Nc2ccccc2)cc1 (stereo not drawn) | -7 | -9 | / | 0 | / | 8
COc1ccc(/C=C2/SC(=O)N(NS(=O)(=O)c3ccccc3)C2=S)cc1OC | 17 | 2 | -2 | i | 3 | 35*
CC1(C)CC(=O)c2cnc(N)nc2C1 | 23 | 2 | -4 | -1 | / | 0
COc1ccc(-c2sccc2C(C)C(=O)O)cc1 (stereo not drawn) | 14 | -3 | 0 | -1 | / | 0
Cc1ccccc1CC1(CO)CCCN(C(=O)c2ccccc2Cl)C1 (stereo not drawn) | 13 | 29 | / | i | 1 | -1
COc1ccc(N2C(=O)c3[nH]nc(-c4ccccc4)c3C2c2ccc(F)cc2)cc1 (stereo not drawn) | / | / | / | / | 2 | /
CCn1nnc(NC(=O)Cc2ccc(Cl)cc2)n1 | -18 | -4 | / | -1 | 0 | 0
COc1cccc(S(=O)(=O)Nc2ccc3c(c2)[C@H]2C[C@@H](CC(=O)NCc4ccc(Cl)cc4)O[C@@H](CO)[C@H]2O3)c1 | / | / | 2 | / | 0 | /
OCCN1CCN(C(=S)NCCc2ccccc2)CC1 | -1 | 8 | 0 | i | / | -1
COc1ccc(C)cc1NC(=O)C(OC(=O)C1=NNC(=O)CC1)c1ccccc1 (stereo not drawn) | / | 2 | -3 | i | 13* | -1
COc1ccc(/C=C(\C#N)C(=O)OCC(=O)NCc2ccccc2OC)cc1 | / | 0 | / | 5 | 2 | 0
CSc1cccc(NC(=O)/C=C/c2cccc(Cl)c2)c1 | 5 | -12 | -1 | 0 | 0 | 245*
O=C(COC(=O)c1ccc([N+](=O)[O-])o1)NCc1ccc(F)cc1 | / | 5 | 1 | 0 | -2 | 223*
COc1cccc(NC(=O)/C=C/c2ccc([N+](=O)[O-])cc2)c1 | 1 | -3 | 1 | 0 | 0 | -1
CCCCCC(=O)Nc1nc(C)c(-c2csc(Nc3cc(OC)ccc3OC)n2)s1 | 51* | -34 | -1 | i | 0 | 1
OCCCCC#Cc1c(-c2ccsc2)sc2ccccc12 | 32 | 20 | -1 | i | 1 | ?
O=C(c1cc2ccccc2o1)N(Cc1ccco1)Cc1cccs1 | / | 50 | 0 | i | -1 | 165*
CCCC(=O)Nc1ccc2c(c1)OC[C@H](C)N(CC1CCCC1)C[C@H](C)[C@@H](OC)CN(C)C2=O | / | / | -3 | / | 30* | /
NC(=S)NN=Cc1nccc2ccccc12 | / | 8 | -1 | i | -13 | 94*
CCCCCCCCOc1ccc(C2CC(=O)NC2=O)cc1 (stereo not drawn) | 4 | 34 | 1 | 0 | 2 | 66*
O=c1cc[nH]c2ccc(Cl)cc12 | -7 | 6 | 0 | 0 | 0 | -1
